In the library only some 19% were active in any assay of this set; here they are far more common.
HepG2 viability: counter-screen for TGF-b inhibitors: cytotoxicity in HepG2 cells; HepG2 CAGA-GFP viability, ATP luminescence, 18 h; Potency, µM (doses to about 46.1 µM), actives largely listed as cytotoxic; 0.76% of 410,000 active
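CellTiter-Glo luminescence gave cytotoxicity after 18 hours at 37 degrees C. The cells were HepG2 CAGA-GFP in 1% FBS DMEM, stimulated with 500 pg/mL TGF-beta after compound addition. %Activity was normalised to no-cell wells (complete cell-killing) and DMSO (no toxicity), and curves were fitted and classified.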
TDP1 cell CPT: DT40-hTDP1 cell growth loss with CPT; 12% of 420,000 active; chicken DT40 Tdp1-/-;hTDP1 cells + 20 nM CPT, ATP luminescence, 48 h; Potency, µM (series often up to 46.2 µM), hits mostly inhibitors; note: nearly all actives have a fitted effect of over 55% in size
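Cell growth measured by CellTiter-Glo luminescence after a minimum 48 h, 37 C compound exposure with 20 nM CPT in Tdp1-knockout DT40 cells stably expressing hTDP1, seeded 400/well; qHTS titration format.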
DT40 TDP1 no CPT: qHTS for Inhibitors of human tyrosyl-DNA phosphodiesterase 1 (TDP1): qHTS in cells in absence of CPT; 15% of 420,000 active; AID 686978, 2013; Potency, µM (top dose mostly 46.2 µM), most hits filed as inhibitors; DT40 Tdp1-/- hTDP1 cells, no CPT, ATP luminescence, 48 h; note: nearly all actives have a fitted effect of over 55% in size
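No-CPT arm: Tdp1-/-;hTDP1 DT40 cells (400/well) plus compounds, incubated ≥48 hr at 37 °C. Readout CellTiter-Glo luminescence.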
IL-1B inflam inh: inhibitors of inflammasome signaling (IL-1 beta secretion) | THP-1 LPS/ATP IL-1B secretion, AlphaLISA, 16 h; active compounds read low | activity change, % at 57.5 µM | 4.7% of 360,000 active; in the data active = activity change below about -50%; inconclusive = mostly about -30% to -49%
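Secreted IL-1B measured by AlphaLISA bead assay after 16 h compound exposure of THP-1 cells; compounds (final up to 57.5 uM) added 1 h before LPS (250 ng/mL) and ATP (1.25 mM) stimulation; lower signal means less secretion.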
ASM inhibitor: human S-ASM enzyme inhibition; Potency, µM (series often up to 57.5 µM), usual class: inhibitors; placental ASM, HMU-PC fluorogenic substrate, 60 min; 0.006% of 340,000 active; AID 504937
Target sequence (P17405 47-631 limits assumed): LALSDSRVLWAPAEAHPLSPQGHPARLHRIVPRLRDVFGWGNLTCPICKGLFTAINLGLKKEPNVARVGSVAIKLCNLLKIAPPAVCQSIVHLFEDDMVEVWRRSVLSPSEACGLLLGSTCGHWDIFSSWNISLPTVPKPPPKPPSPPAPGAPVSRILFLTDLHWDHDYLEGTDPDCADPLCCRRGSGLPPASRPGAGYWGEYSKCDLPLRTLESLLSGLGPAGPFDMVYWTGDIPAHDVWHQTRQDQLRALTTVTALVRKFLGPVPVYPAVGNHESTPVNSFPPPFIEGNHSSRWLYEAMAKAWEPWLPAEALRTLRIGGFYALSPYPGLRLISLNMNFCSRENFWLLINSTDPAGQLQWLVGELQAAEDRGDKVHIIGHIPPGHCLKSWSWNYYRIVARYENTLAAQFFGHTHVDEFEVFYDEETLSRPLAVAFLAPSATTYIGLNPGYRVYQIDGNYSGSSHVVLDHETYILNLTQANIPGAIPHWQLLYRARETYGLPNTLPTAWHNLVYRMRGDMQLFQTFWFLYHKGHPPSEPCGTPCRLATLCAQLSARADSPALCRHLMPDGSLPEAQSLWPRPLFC
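Fluorogenic HMU-PC substrate (9 uM final) is turned over by placental ASM in 60 min at 37 C after a 10 min compound preincubation. Reaction ended by alkaline stop (pH 10), with fluorescence read at 386/447 nm.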
TGFb SMAD3 inh: blocks TGF-b signaling | 1.2% of 410,000 active | Potency, µM (highest dose often 46.1 µM), most hits filed as inhibitors | AID 588855 | HepG2 CAGA-GFP TGF-b/SMAD3 reporter, GFP fluorescence, 18 h; TGF-beta stimulated, 500 pg/mL final; note: nearly all actives have a fitted effect of over 65% in size
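Cell-based qHTS in HEPG2 carrying a CAGA-GFP Smad reporter; compounds added before 500 pg/mL final TGF-beta, 18 h incubation at 37 degrees C, GFP fluorescence quantified per cell by imaging cytometry.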
A number is an active result; – = inactive; ? = inconclusive; · = not tested or not shown; [ ] = remark or other dose. Unless noted, calls come from the whole dose curve; as a rule, active = well fitted curve in the direction sought with a large enough effect; inconclusive = small, poorly fitted or top-dose-only effect, or another doubt; inactive = no such curve, though single readings can be large; an effect the other way counts as inactive or inconclusive.

SMILES | HepG2 viability | TDP1 cell CPT | DT40 TDP1 no CPT | IL-1B inflam inh | ASM inhibitor | TGFb SMAD3 inh
Cc1ccc(C)c(NC(=O)Cn2ncc3c(C)n(Cc4ccc(F)cc4)c(C)c3c2=O)c1 | – | ? | ? | · | · | –
O=C(NC(=S)Nc1cccnc1)c1cccs1 | – | – | – | – | – | –
CCc1noc(C)c1C(=O)Nc1cc(S(=O)(=O)N(CC)CC)ccc1N1CCOCC1 | – | – | ? | – | – | –
COC(=O)c1nnn(-c2ccc(F)c(Cl)c2)c1C(=O)OC | – | – | – | – | – | –
CC12CCC(=O)N1C(C(=O)NNC(=O)c1ccc(Br)cc1)CS2 (stereo not drawn) | – | – | – | – | – | –
Cn1nc(/C=C/c2ccccc2)ccc1=O | – | – | ? | – | – | –
CC1CN(CCCCOc2cccc(Oc3ccccc3)c2)CC(C)O1 (stereo not drawn) | – | ? | ? | -67 | – | –
CCc1ccc(-n2nc3cc(C)c(NC(=O)c4cccc5ccccc45)cc3n2)cc1 | – | 21µM | ? | · | · | –
CC1=C(C(=O)Nc2ccccc2)C(c2ccccc2C)n2ncc(C(=O)Nc3ccccc3)c2N1 (stereo not drawn) | – | ? | – | · | · | –
COc1ccccc1NS(=O)(=O)c1ccc(C)c(C(=O)NC2=NCCS2)c1 | – | – | – | – | – | –
COc1ccc(Nc2c(-c3cc4ccccc4o3)nc3nc(C)cc(C)n23)cc1 | · | ? | ? | – | · | ·
C/C(=N\O)c1oc2ccc3c(C)cc(=O)oc3c2c1C | – | – | – | – | – | –
Cc1ccc(S(=O)(=O)N2CCC(=O)N(CCOCc3ccccc3)CC2)cc1 | – | ? | ? | – | – | –
OC(CC1CC12c1ccccc1-c1ncccc12)(c1ccccc1)c1ccccc1 (stereo not drawn) | – | ? | 16µM | ? | – | ?
O=C(Nc1cc(Cl)ccc1-n1cncn1)c1ccc([N+](=O)[O-])s1 | – | 7.3µM | ? | – | · | ?
CC(=O)c1ccc(N2CCN(S(=O)(=O)c3ccc4c(c3)CC(C)N4C(=O)C3CC3)CC2)cc1 (stereo not drawn) | – | 4.6µM | 5.8µM | – | – | –
COc1ccc(-c2csc(NC(=O)C3=NN(c4ccccc4)C(=O)CC3)n2)cc1 | – | 15µM | 16µM | – | ? | –
Cc1nc2cc(NC(=O)[C@@H]3C[C@@H](Sc4ccccn4)CN3Cc3ccccc3F)ccc2s1 | · | –[9.04 µM] | – | · | · | ·
Cc1cc(C)c(S(=O)(=O)Nc2ccc3oc(C)c(C(=O)OC(C)C)c3c2)cc1C | – | ? | 13µM | · | · | ?
CC(=O)Nc1cc(C(=O)Nc2ccc3c(c2)N(C)C(=O)c2ccccc2S3)ccc1C | – | 1.6µM | 0.92µM | · | · | ?
O=C(COC(=O)c1cc([N+](=O)[O-])ccc1NCCO)Nc1cccc(S(=O)(=O)N2CCCC2)c1 | – | 29µM | 13µM | – | – | –
O=C1NN=C(c2ccc(Cl)cc2)CC1c1cccc(Cl)c1 (stereo not drawn) | – | 29µM | 16µM | – | ? | –
CCCOc1ccc(NC(=O)CC2C(=O)N(c3ccc(Cl)cc3)C(=O)N2CCc2ccncc2)cc1 (stereo not drawn) | – | ? | 25.9µM | · | · | ?
CCN(CC)CCCNC(=O)c1cc2c(=O)n(C)c3ccccc3c2n1C | – | ? | ? | -86.8 | – | –
CCNC(=O)c1c(C)oc2ncn(C)c(=O)c12 | – | – | – | · | · | –
SMILES | HepG2 viability | TDP1 cell CPT | DT40 TDP1 no CPT | IL-1B inflam inh | ASM inhibitor | TGFb SMAD3 inh
Cc1ccc(S(=O)(=O)/N=C(/Nc2c(C)cccc2C)c2ccccc2)cc1 | – | – | 1.64µM | – | – | –
COc1ccccc1NC(=O)CN1CCN(CC(=O)Nc2ccc(S(N)(=O)=O)cc2)CC1 | – | ? | 13µM | – | – | –
CN(C)C(CNC(=O)c1cc(S(=O)(=O)N(C)c2ccc(F)cc2)ccc1Cl)c1ccco1 (stereo not drawn) | – | 9.2µM | 7.3µM | – | – | –
CCOC(=O)[C@]12CCCC=C1N(Cc1cccc3ccccc13)C(=O)[C@H](CC(=O)NCc1ccccc1)C2 | · | ? | 23µM | – | · | ·
Cc1cccc(NC(=O)c2ccc3[nH]c(C)cc(=O)c3c2)c1 | – | – | – | · | · | –
O=C(Nc1cccc(/C=C/c2ccccn2)c1)c1ccc(-n2cncn2)c([N+](=O)[O-])c1 | – | 16µM | 6.5µM | -76 | – | ?
COc1ccc(NC(=O)N(C)C[C@H]2Oc3ncc(Br)cc3C(=O)N([C@H](C)CO)C[C@@H]2C)cc1 | – | – | – | – | · | –
CCn1c(N2CCN(Cc3ccc([N+](=O)[O-])cc3)CC2)nc2ccccc21 | – | ? | 20.6µM | – | – | ?
COc1ccc(NC(=O)c2ccccc2-c2ccccc2)c(C)c1 | – | ? | ? | – | – | –
Cc1ccc(Cc2c(-c3cccc(Cl)c3)nc3ccc(Br)cn23)cc1 | – | – | ? | – | · | ?
O=C(/C=C/c1ccc(F)cc1)c1cc(Br)ccc1O | – | – | – | -57 | – | –
Cc1nnc(SCC(=O)Nc2cc(C(F)(F)F)ccc2N2CCOCC2)o1 | – | – | – | – | – | –
CCN(CC)c1ccc(S(=O)(=O)N2CCOCC2)cc1NC(=O)COC(=O)c1ccco1 | – | – | – | – | – | –
Cc1ccc(S(=O)(=O)N(C)C)cc1NC(=O)COC(=O)C1CC(=O)N(c2ccc3c(c2)OCCO3)C1 (stereo not drawn) | – | – | – | – | – | –
O=c1c2ccccc2nc2c3ccccc3cnn12 | – | ? | ? | – | – | –
COc1ccc(-c2nn(-c3ccccc3)cc2C(=O)N(C)C)cc1 | – | – | – | – | – | –
O=C(CNC(=O)c1ccc2c(c1)OCCO2)N/N=C/c1ccc(O)cc1O | – | ? | 18µM | – | – | ?
N#Cc1nc(COc2cccc(Cl)c2)oc1N1CCN(c2ccccc2)CC1 | – | ? | ? | – | – | –
COCC(C)n1c(SCC(=O)Nc2c(C)n(C)n(-c3ccccc3)c2=O)nc2ccccc2c1=O (stereo not drawn) | – | – | – | – | – | –
Cc1cc(C)nc(SCCn2c(N3CCOCC3)nc3c2c(=O)[nH]c(=O)n3C)n1 | – | – | – | – | – | –
C/C(=N\Nc1ccc(C(=O)c2c(C)cc3ccccn23)cc1[N+](=O)[O-])c1ccc(O)cc1 | – | ? | ? | – | ? | –
CC(O)(COc1ccccc1)c1ccc2c(c1)CN(Cc1cccc3ncccc13)CCO2 (stereo not drawn) | · | –[9.04 µM] | ? | · | · | ·
